Rows were chosen to be rich in hits. Some 11% of all compounds tested hit in one or more screens of this group.
HTT cytoprotect – protects HTT-Q103 PC12 cells, measured by ATP. PC12 HTT-Q103 induced, cytoprotection, ATP luminescence, 40 h. Potency, µM (doses to about 56.4 µM), for inactives: cytoprotection (ATP increase), usual class: activators. hit rate 0.14% among 230,000. AID 1471; further: potency means the concentration at half of the fitted maximal effect; % of control where 0% means no effect; nearly all actives have a fitted effect of over 45% in size
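Rat PC12, Q103 Htt exon1-GFP fusion, ecdysone promoter; tebufenozide inducer 100 nM final; compound titration; qHTS, 1500 cells/well; ATPlite luminescent read.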
HTT aggregate – mutant huntingtin aggregation inhibition; hit rate 1.1% among 220,000; Potency, µM (series often up to 46.1 µM), without a hit: at the highest dose activity change, negative = inhibition, hits mostly inhibitors; PC12 HttQ103-GFP aggregates, Acumen cytometry, 40 h; AID 1688; further: potency means the concentration at half of the fitted maximal effect; on the % scale 0 is the no-effect control and ±100 the full control effect; nearly all actives have a fitted effect of over 60% in size
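Read-out: GFP aggregate count by laser scanning cytometer (488 nm excitation, 500-530 nm emission, 1–25 µm objects >6 SD above background). Cells: PC12, inducible HTTex1-Q103-GFP, 100 nM tebufenozide; compounds titrated.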
CBFb RUNX1 block – CBF-beta/RUNX1 interaction disruption. Q01196+Q13951. AlphaScreen CBFb-His/RUNX1-biotin binding, biochemical. Potency, µM (top dose mostly 59.8 µM), without a hit: at the top dose activity, negative = inhibition, hits mostly inhibitors. 230,000 tested, under 10 active. AID 1477; further: % of control where 0% means no effect
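CBF-beta (His) and RUNX1 (biotin), 30 nM each; 20 min preassociation; + compound, 15 min; + beads 50 ng each (Ni, streptavidin), 90 min; RT; AlphaScreen read.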
HPGD inh – blocks human HPGD enzyme activity; P15428; purified HPGD, NADH fluorescence kinetic, PGE2 substrate; Potency, µM, for inactives: at the highest dose activity change, negative = inhibition, actives largely listed as inhibitors; hit rate 4.3% among 150,000; AID 894; active means well fitted inhibition curve with a large enough effect, not every such curve was filed as active; inconclusive means small, poorly fitted or top-dose-only effect, or another doubt; inactive means no such curve, though single readings can be large or run the other way; further: potency means the concentration at half of the fitted maximal effect; on the % scale 0 is the no-effect control and ±100 the full control effect
Target sequence (P15428 whole entry, looked up): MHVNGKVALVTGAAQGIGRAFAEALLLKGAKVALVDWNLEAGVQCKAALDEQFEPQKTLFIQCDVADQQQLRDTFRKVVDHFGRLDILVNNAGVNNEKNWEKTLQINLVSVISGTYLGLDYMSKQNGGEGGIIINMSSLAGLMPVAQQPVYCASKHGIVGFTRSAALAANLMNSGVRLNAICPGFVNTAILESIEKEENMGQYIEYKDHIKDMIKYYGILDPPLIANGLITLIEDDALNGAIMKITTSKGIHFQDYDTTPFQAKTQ
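NADH formation kinetics: reaction with 30 uM PGE2 and 1 mM NAD+ (final), 20 nM enzyme, Tris-HCl pH 8 with Tween 20, after 15 min compound preincubation at room temperature. Fluorescence change, last versus first of five reads.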
ALDH1A1 inh – inhibitors of human aldehyde dehydrogenase 1A1; Purified ALDH1A1, NADH fluorescence, propionaldehyde substrate; Potency, µM (top dose mostly 75.3 µM), inactives show at the top dose activity, negative = inhibition, hits mostly inhibitors; hit rate 7.3% among 220,000; AID 1030; active means well fitted inhibition curve with a large enough effect, not every such curve was filed as active; inconclusive means small, poorly fitted or top-dose-only effect, or another doubt; inactive means no such curve, though single readings can be large or run the other way;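 further: potency means the concentration at half of the fitted maximal effect; plate controls were no enzyme wells and a reference inhibitor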
Target sequence (P00352 whole entry, looked up): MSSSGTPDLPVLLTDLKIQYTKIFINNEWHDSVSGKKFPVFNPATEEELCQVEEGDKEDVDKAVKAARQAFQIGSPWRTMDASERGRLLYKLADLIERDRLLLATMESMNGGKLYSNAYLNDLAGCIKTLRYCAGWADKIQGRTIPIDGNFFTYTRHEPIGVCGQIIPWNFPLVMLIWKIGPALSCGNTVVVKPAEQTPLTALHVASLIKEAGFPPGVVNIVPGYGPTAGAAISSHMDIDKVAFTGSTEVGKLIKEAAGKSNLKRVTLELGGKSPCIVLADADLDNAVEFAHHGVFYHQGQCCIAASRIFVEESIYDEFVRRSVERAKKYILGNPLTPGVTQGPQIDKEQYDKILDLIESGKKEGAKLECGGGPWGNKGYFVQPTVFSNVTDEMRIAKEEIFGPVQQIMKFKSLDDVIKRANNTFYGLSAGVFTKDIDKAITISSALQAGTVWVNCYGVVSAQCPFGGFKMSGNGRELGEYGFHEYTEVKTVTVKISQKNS
PNC assembly inh – blocks assembly of the perinucleolar compartment; activity change (PNC), negative = inhibition, % at 10 µM; PC3M PTB-GFP, PNC prevalence imaging, 16 h; stronger effect = lower value; AID 2417; hit rate 3.1% among 140,000;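 active means readout at or below -70, meaning at least 70% loss of cells showing the perinucleolar compartment, a nuclear body marking cancer cells; inconclusive means readout between -30 and a set limit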;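 further: plate controls were DMSO wells for no effect and camptothecin positive control wells for full effect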
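Read-out is percentage of cells bearing a perinucleolar compartment, from automated 20x imaging of fixed, Hoechst-stained PC3M PTB-GFP cells. Cells were seeded 4 h, then exposed 16 h to compound (23 nl of library stock) in duplicate plates.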
The depositor's hits bear a star; ? = inconclusive; / = no result given; [ ] = remark or other dose. Unless noted, the call rests on the fitted dose curve; in most records, active means well fitted curve in the direction sought with a large enough effect; inconclusive means small, poorly fitted or top-dose-only effect, or another doubt; inactive means no such curve, though single readings can be large; an effect the other way counts as inactive or inconclusive.

SMILES	HTT cytoprotect	HTT aggregate	CBFb RUNX1 block	HPGD inh	ALDH1A1 inh	PNC assembly inh
CCCCCC(=O)/C=C/C=C\CCCCCCCC(=O)O	-13%	/	-2%	-3%	0%	/
O=C(CN1CCCCCC1)Nc1ccc(F)c(F)c1	16%[10 µM]	5%	-9%	-24%	22µM*	-7
NS(=O)(=O)c1cccc2c1c([N+](=O)[O-])cc1nc(O)c(O)nc12	?	/	-2%	16µM*	-3%	/
Cn1cc(CN(CCCN2CCOCC2)C(=S)Nc2cccc(Cl)c2)c2ccccc21	-51%[10 µM]	?	-16%	-7%	-8%	20
COCC(=O)N1CCC2(CC1)CCN(C(=O)Nc1cccc(F)c1)CC2	-27%	/	/	1%	9%	/
O=C1Cc2ccccc2Sc2ccccc21	-6%	5%	7%	?	?	12
CCOC(=O)/C(=C\C=C1/Sc2ccccc2N1CC)C(C)=O	-7%[10 µM]	-10%	-8%	-13%	-3%	8
COc1cccc(-c2cc(C(=O)N3CCCCC3C)no2)c1 (configuration not stated)	-25%	-12%	4%	16µM*	-13%	56
CCOC(=O)c1c(N)sc(C(=O)OCCOC)c1C	7%[10 µM]	-5%	7%	/	14µM*	/
CCOC(=O)C1=C(CSc2nc(C)cc(C)c2C#N)OC(N)=C(C#N)C1c1cccs1 (configuration not stated)	-3%	14%	6%	-19%	14µM*	?
CCOC(=O)/C(=N/Nc1ccc(C)cc1)S(=O)(=O)c1ccc(Cl)cc1	8%	-18%	-17%	-11%	?	25
COc1c2c(cc3c1C(NC(N)=O)[N+](C)(C)CC3)OCO2 (configuration not stated)	?	/	12%	-6%	-5%	/
CCCn1nnnc1SCC(=O)c1ccc2c(c1)OCCO2	11%[1.9 µM]	-7%	9%	-24%	3.2µM*	?
COc1cccc([C@@H]2Oc3ccc(OC)cc3C(=O)[C@H]2OC(=O)Nc2ccc(OC(F)F)cc2)c1	10%	/	1%	-8%	1%	/
COc1cccc(C(=O)CSc2nnc(-c3cc(OC)c(OC)c(OC)c3)o2)c1	-24%	26%	4%	-30%	?	1
Oc1ccccc1-c1cc(-c2ccco2)[nH]n1	-34%	-4%	-12%	?	14µM*	24
CC(=O)/C(N=Nc1cc(C)ccc1O)=C(\C)O	16%[10 µM]	-6%[9.22 µM]	-6%	/	2µM*	/
N#CC1=C(N2CCCCC2)c2cc3c(n2C1=O)CCCC3	-6%	-26%	-6%	25µM*	8.9µM*	0
[N-]=[N+]=Nc1ccc(C(=O)CSC[C@H](NC(=O)CC[C@H](N)C(=O)O)C(=O)NCC(=O)O)cc1	/	/	-5%	-7%	7%	/
CN(C(=O)C(Cl)Cl)C1CC2C=CC1C2 (configuration not stated)	13%[10 µM]	18%[9.22 µM]	1%	/	/	/
CC(C)(C)C(=O)NCCCC(=O)O	2%	0%	/	/	/	/
COc1cccc2c1OC(=O)CC2c1ccc(C)cc1 (configuration not stated)	-118%[96.6 µM]	/	-10%[89.1 µM]	?	-4%[120 µM]	/
CCN(CC)C(=O)CSc1nnc(CCCCCNC(=O)OC(C)(C)C)o1	-20%	-4%	9%	/	5%	-24
CCCC/C=C/[C@H](c1ccccc1)[C@H](CO)Cc1ccccc1	/	/	23%	/	/	/
Cc1ccccc1N(CC(=O)N/N=C/c1cc(C)n(-c2ccccc2C)c1C)S(C)(=O)=O	-6%	18µM*	/	?	4µM*	-23
SMILES	HTT cytoprotect	HTT aggregate	CBFb RUNX1 block	HPGD inh	ALDH1A1 inh	PNC assembly inh
O=C(CC1=NCCNC(c2ccccc2)C1)c1ccccc1O (configuration not stated)	-15%[10 µM]	-1%	3%	25µM*	18µM*	31
COc1ccc(CN(C(=O)c2nsc(Cl)c2Cl)C(C(=O)NC2CCCCC2)c2ccc(OC)cc2)cc1 (configuration not stated)	-67%	-28%	-6%	-15%	7.1µM*	53
c1ccc(Cn2nnc(CNc3ccccc3)c2-c2c(CNc3ccccc3)nnn2Cc2ccccc2)cc1	23%[10 µM]	19%[9.22 µM]	0%	/	/	/
NC=O	-87%	/	6%[21.7 µM]	-11%	11%	/
CCC(=O)Nc1cc2c(C)cc(=O)oc2cc1C	-3%	13%[9.22 µM]	-4%	?	?	-10
O=c1c(-c2cc(F)cc(F)c2)nc2cnc(N3CCOCC3)nc2n1C1CC1	-7%	/	/	?	?	/
CCOC(=O)C(=O)N=Nc1c(O)n(C)c2ccccc12	5%[10 µM]	-6%[9.22 µM]	4%	/	14µM*	/
CCCC(=O)Nc1ccc(OCC(=O)OC)cc1	-5%[0.074 µM]	-7%	5%	-4%	2%	32
CSc1ccc(S(=O)(=O)NCc2ccccc2Cl)cc1	-2%	11%	5%	22µM*	?	6
NNC(=O)c1nc[nH]c1C(=O)Nc1ccccn1	-29%	-7%	-30%	/	22µM*	/
COc1ccc(N2CCN(C(=O)CSc3ccccc3N)CC2)cc1	12%[10 µM]	0%	1%	?	25µM*	?
O=C(CSc1nc2c(c(C(F)(F)F)n1)CCc1ccccc1-2)NCc1ccc(F)cc1	6%[10 µM]	-5%	1%	-8%	-2%	-119*
CO[C@@]1(NC(=O)Cc2cccs2)C(=O)N2C(C(=O)O)=C(COC(N)=O)CSC21 (some centres not stated)	-46%	/	-20%	-9%	-4%	/
O=C(NCc1ccco1)c1ccc2c(c1)C(=O)N(Cc1ccccc1)C2=O	2%[0.074 µM]	?	3%	-26%	13µM*	?
O=C(O)CCC(=O)NC1CCCCC1	-10%	4%	-2%	-4%	-8%	-12
O=[N+]([O-])O[C@H]1CO[C@H]2[C@@H]1OC[C@H]2O	11%	10%	11%	-3%	9%	/
Cc1cc(C=C2C(=O)c3ccccc3C2=O)c(C)n1-c1cccc(C(=O)O)c1	7%	?	-17%	/	10µM*	/
